Experimental data taken from PubChem BioAssay.
A number with no mark means an inactive call. No rule for the calls is given here.

Test: blockers of DNA damage checkpoint Chk1 activation – imaging, HeLa, hydroxyurea, phospho-Chk1 antibody, percent positive cells, primary screen (AID 1186)
Conditions: hydroxyurea-induced phospho-Chk1 immunofluorescence imaging, higher = more signal
`COc1ccc(CCN2C(=O)[C@@]3(c4ccc([N+](=O)[O-])cc4)CC(=O)N(CC45CC6CC(CC(C6)C4)C5)[C@@H]3c3ccc(CO)cc32)cc1` showed a z-score of 0.33. For `O=C1O[C@@H](c2ccccc2)[C@@H](c2ccccc2)N2[C@@H](c3ccc(OCCO)cc3)[C@]3(C(=O)Nc4ccc(C#CCCO)cc43)[C@@H](C(=O)N3CCN(c4ncccn4)CC3)[C@H]12`, the z-score was 0.396. Work on `Cc1ccc(S[C@]2(C(=O)NC(C)C)CC(=O)N(C3Cc4ccccc4C3)[C@@H]2c2ccc(CO)cc2)cc1` yielded a z-score of 0.0695. In the case of `O=C1O[C@H](c2ccccc2)[C@H](c2ccccc2)N2[C@H]1[C@@H](C(=O)Nc1nc3ccccc3s1)[C@]1(C(=O)Nc3ccc(C#CC4=CCCCC4)cc31)[C@H]2c1ccccc1OCCO`, the z-score is reported as 0.205. In the case of `C=CC[C@]1(C(=O)O)N=C(c2ccc(OCCCO)cc2)O[C@H]1c1ccccc1N=[N+]=[N-]`, the z-score is reported as -0.0145. For `CCOC(=O)C1=C[C@@H](c2ccccc2)N(S(=O)(=O)c2ccc(C)cc2)[C@H]1c1ccc(F)cc1`, the z-score was 0.0332. In the case of `C=CCC(OC(C)=O)[C@@H]1[C@@H](N(Cc2cccc3ccccc23)C(=O)c2ccc(C)cc2)c2cc(OCCCO)ccc2N1C(=O)c1ccc(-c2ccccc2)cc1` (stereo partly specified), the z-score is reported as -0.35. With `COc1ccc(-c2cc3c(c(-c4ccccc4)n2)[Si](C(C)C)(C(C)C)O[C@H]3c2ccccc2)cn1` the z-score was -0.317. In the case of `Cc1ccc(S[C@]2(C(=O)O)CC(=O)N(Cc3cc(C(F)(F)F)cc(C(F)(F)F)c3)[C@@H]2c2ccc(CO)cc2I)cc1`, the z-score is reported as 0.407. Work on `O=C1O[C@H](c2ccccc2)[C@H](c2ccccc2)N2[C@H]1[C@@H](C(=O)Nc1nc3ccccc3s1)[C@]1(C(=O)Nc3ccc(C#CC4(O)CCCCCC4)cc31)[C@H]2c1ccc(O)cc1` yielded a z-score of 0.313. With `O=C1C2C=CC(C(O)C#Cc3ccccc3)N(Nc3ccccc3)C2C(=O)N1c1ccccc1` (stereo unspecified) the z-score was -0.0484. In the case of `CN1C(=O)C2C=CC(C(O)C3CC=CCC3)N(Nc3ccccc3)C2C1=O` (stereo unspecified), the z-score is reported as 0.202. For `COCCCNC(=O)[C@@]1(c2ccc([N+](=O)[O-])cc2)CC(=O)N(C2CCCCC2)[C@@H]1c1ccc(CO)cc1`, the z-score was 0.029. Work on `Cc1ccccc1C(O)C1C=CC2C(=O)N(c3ccccc3)C(=O)C2N1Nc1ccc(C#N)cc1` (stereo unspecified) yielded a z-score of -0.873. In the case of `CCOC(=O)C[C@H]1[C@H](OC(=O)Cc2ccc3c(c2)OCO3)[C@@H](NC(=O)c2ccc3ccccc3c2)c2cc(OCCCO)ccc2N1C(=O)Cc1ccc(OC)cc1`, the z-score is reported as 0.407. `COC(=O)[C@@]1(Cc2ccccc2CN=[N+]=[N-])N=C(c2ccc(OCCCO)cc2)O[C@H]1c1ccccc1N=[N+]=[N-]` gave a z-score of 0.0586. `O=C/C=C/c1ccc(/C=C/c2ccccc2)cc1` showed a z-score of 0.144. For `CC(C)NC(=O)[C@@]1(Cc2ccccc2I)c2ccccc2C(=O)N(C2CCCCC2)[C@H]1c1ccc(CO)cc1`, the z-score was 0.551. Work on `C=CCC(OC(C)=O)[C@@H]1[C@@H](N(Cc2cccc3ccccc23)C(=O)Cc2ccc(F)cc2)c2cc(OCCCO)ccc2N1C(=O)Cc1ccc2ccccc2c1` (stereo partly specified) yielded a z-score of -0.579. For `CCCC=C(CCC)[C@@H](NC(=O)c1ccc(C(F)(F)F)cc1)c1ccccc1`, the z-score was 0.128.

Test: blockers of DNA damage checkpoint Chk1 activation – imaging, HeLa, hydroxyurea, phospho-Chk1 nuclear intensity, primary screen (AID 1187); also: test concentration not given here
Conditions: hydroxyurea-induced phospho-Chk1 immunofluorescence imaging, higher = more signal
For `COCCOC(=O)N1C(=O)[C@@]2(c3cc(C#CC4=CCCCC4)ccc31)[C@H](C(=O)NC[C@H](O)c1ccccc1)[C@H]1C(=O)O[C@H](c3ccccc3)[C@H](c3ccccc3)N1[C@@H]2c1ccc(OCCO)cc1`, the z-score was 0.231. With `CCC#CCN(Cc1ccccc1Br)[C@H](/C=C/c1ccccc1)[C@@H](O)Cc1ccccc1` the z-score was -0.241. With `C=C(CCCC)/C(=C/C[C@@H](OC(=O)c1ccncc1)c1cccc(OCCO)c1)c1cc(C(=O)OC)ccc1OC` the z-score was 0.74. `NC(=O)NCC#Cc1ccc2c(c1)[C@]1(C(=O)N2)[C@H](c2ccccc2OCCO)N2[C@H](c3ccccc3)[C@H](c3ccccc3)OC(=O)[C@H]2[C@@H]1C(=O)N1CCN(c2ncccn2)CC1` gave a z-score of 1.5. `O=C1OCC=C[C@H]2OC34C=CCN(Cc5ccccc5)C(=O)[C@H]3N(CCO)C(=O)[C@@H]4[C@@H]12` (stereo partly specified) gave a z-score of 0.252. `Cc1ccc(S[C@]2(C(=O)NC(C)C)CC(=O)N(Cc3cc(C(F)(F)F)cc(C(F)(F)F)c3)[C@@H]2c2ccc(CO)cc2I)cc1` showed a z-score of 0.52. Work on `COc1ccc(C(=O)Nc2ccc(CN3C(=O)[C@]4(O[C@H](CCn5cc(CCO)nn5)[C@@H]([Si](C)(C)c5ccc(OC)cc5)[C@@H]4C)c4ccccc43)cc2)cc1` yielded a z-score of 0.686. Molecule `COC(=O)[C@@]1(Cc2ccccc2)[C@H]2c3cc(C(=O)N4CCCC4)n(CCN4CNCC4=O)c3C[C@H]2CN1C(=O)c1ccccc1` has a z-score of 0.912. `CCCNC(=O)[C@@H]1c2ccccc2C(=O)N(C2CCCCC2)[C@H]1c1ccc(CO)cc1` gave a z-score of -0.138. `CC(C)C[C@@H]1NC(=O)[C@H]2C[C@@H](C(=O)NCCCCCC[N+](C)(C)C)[C@@H](c3ccc(O)cc3)N2C1=O` gave a z-score of 0.61. Work on `O=C(NCc1ccccc1)[C@@]1(Cc2ccccc2)COC(c2ccc(OCCCO)cc2)=N1` yielded a z-score of -0.649. For `C=CCN1C(=O)[C@@]2(Cc3ccccc3)N=C(c3ccc(OCCCO)cc3)O[C@H]2c2ccccc21`, the z-score was -0.138. With `COCCCNC(=O)[C@@H]1c2ccccc2C(=O)N(CC23CC4CC(CC(C4)C2)C3)[C@H]1c1ccc(CO)cc1` the z-score was -0.786. `[N-]=[N+]=NCc1ccccc1[C@H]1OC(c2ccc(OCCCO)cc2)=N[C@@]1(Cc1ccccc1N=[N+]=[N-])C(=O)NCc1ccccc1` gave a z-score of -0.747. In the case of `O=C1C2C=CC(C(O)c3ccccc3)N(n3cnnc3)C2C(=O)N1Cc1ccccc1` (stereo unspecified), the z-score is reported as -1.21. Work on `CCCC[C@@H]1C[C@H]1[C@@H](NC(=O)c1ccccc1)c1ccccc1C(F)(F)F` yielded a z-score of 0.542. For `COc1ccc(CCN2C(=O)[C@@]3(c4ccc([N+](=O)[O-])cc4)CC(=O)N(CC45CC6CC(CC(C6)C4)C5)[C@@H]3c3ccc(CO)cc32)cc1`, the z-score was 0.522. `O=C1O[C@@H](c2ccccc2)[C@@H](c2ccccc2)N2[C@@H](c3ccc(OCCO)cc3)[C@]3(C(=O)Nc4ccc(C#CCCO)cc43)[C@@H](C(=O)N3CCN(c4ncccn4)CC3)[C@H]12` gave a z-score of 0.92. In the case of `Cc1ccc(S[C@]2(C(=O)NC(C)C)CC(=O)N(C3Cc4ccccc4C3)[C@@H]2c2ccc(CO)cc2)cc1`, the z-score is reported as 0.0887. In the case of `O=C1O[C@H](c2ccccc2)[C@H](c2ccccc2)N2[C@H]1[C@@H](C(=O)Nc1nc3ccccc3s1)[C@]1(C(=O)Nc3ccc(C#CC4=CCCCC4)cc31)[C@H]2c1ccccc1OCCO`, the z-score is reported as 0.375. Work on `C=CC[C@]1(C(=O)O)N=C(c2ccc(OCCCO)cc2)O[C@H]1c1ccccc1N=[N+]=[N-]` yielded a z-score of 0.144. `CCOC(=O)C1=C[C@@H](c2ccccc2)N(S(=O)(=O)c2ccc(C)cc2)[C@H]1c1ccc(F)cc1` gave a z-score of -0.293. `C=CCC(OC(C)=O)[C@@H]1[C@@H](N(Cc2cccc3ccccc23)C(=O)c2ccc(C)cc2)c2cc(OCCCO)ccc2N1C(=O)c1ccc(-c2ccccc2)cc1` (stereo partly specified) gave a z-score of -0.844. Molecule `COc1ccc(-c2cc3c(c(-c4ccccc4)n2)[Si](C(C)C)(C(C)C)O[C@H]3c2ccccc2)cn1` has a z-score of -0.344. With `Cc1ccc(S[C@]2(C(=O)O)CC(=O)N(Cc3cc(C(F)(F)F)cc(C(F)(F)F)c3)[C@@H]2c2ccc(CO)cc2I)cc1` the z-score was 1.08. In the case of `O=C1O[C@H](c2ccccc2)[C@H](c2ccccc2)N2[C@H]1[C@@H](C(=O)Nc1nc3ccccc3s1)[C@]1(C(=O)Nc3ccc(C#CC4(O)CCCCCC4)cc31)[C@H]2c1ccc(O)cc1`, the z-score is reported as 0.634. Work on `O=C1C2C=CC(C(O)C#Cc3ccccc3)N(Nc3ccccc3)C2C(=O)N1c1ccccc1` (stereo unspecified) yielded a z-score of -0.217. `CN1C(=O)C2C=CC(C(O)C3CC=CCC3)N(Nc3ccccc3)C2C1=O` (stereo unspecified) showed a z-score of 0.25. In the case of `COCCCNC(=O)[C@@]1(c2ccc([N+](=O)[O-])cc2)CC(=O)N(C2CCCCC2)[C@@H]1c1ccc(CO)cc1`, the z-score is reported as -0.269. For `Cc1ccccc1C(O)C1C=CC2C(=O)N(c3ccccc3)C(=O)C2N1Nc1ccc(C#N)cc1` (stereo unspecified), the z-score was -0.982. `CCOC(=O)C[C@H]1[C@H](OC(=O)Cc2ccc3c(c2)OCO3)[C@@H](NC(=O)c2ccc3ccccc3c2)c2cc(OCCCO)ccc2N1C(=O)Cc1ccc(OC)cc1` showed a z-score of 0.668. `COC(=O)[C@@]1(Cc2ccccc2CN=[N+]=[N-])N=C(c2ccc(OCCCO)cc2)O[C@H]1c1ccccc1N=[N+]=[N-]` showed a z-score of 0.0586. For `O=C/C=C/c1ccc(/C=C/c2ccccc2)cc1`, the z-score was 0.848. In the case of `CC(C)NC(=O)[C@@]1(Cc2ccccc2I)c2ccccc2C(=O)N(C2CCCCC2)[C@H]1c1ccc(CO)cc1`, the z-score is reported as 0.615. `C=CCC(OC(C)=O)[C@@H]1[C@@H](N(Cc2cccc3ccccc23)C(=O)Cc2ccc(F)cc2)c2cc(OCCCO)ccc2N1C(=O)Cc1ccc2ccccc2c1` (stereo partly specified) gave a z-score of -0.516. With `CCCC=C(CCC)[C@@H](NC(=O)c1ccc(C(F)(F)F)cc1)c1ccccc1` the z-score was 0.29.
